A short description of assay [1]: selective activators of receptor GPR55 – imaging, U2OS cells, beta-arrestin-GFP redistribution, primary screen (AID 1961).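 Also: U2OS osteosarcoma cells stably expressing GPR55 and beta-arrestin-GFP.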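 As to activation: plate controls were DMSO negative control for no effect and LPI positive control for full effect.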 The conditions noted are these: measured here: cytotoxicity, cells analyzed, at 10 µM.
Assay [2] has as its target G-protein coupled receptor 55 (Homo sapiens) (UniProt Q9Y2T6). Described as above. The conditions noted are these: at 10 µM, stronger effect = higher value.

Out of some 290,000 compounds screened, about 140 (0.048%) were called active.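 The calls were made as follows: active = activation above 40% with more than 50 cells counted in the well; inconclusive = wells holding fewer than 50 cells, flagged as toxic or sparse; inactive = the rest.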 Only a selection was taken, and actives are over-represented in it overall.

Sequence of G-protein coupled receptor 55 (Homo sapiens) (Q9Y2T6 whole entry, looked up): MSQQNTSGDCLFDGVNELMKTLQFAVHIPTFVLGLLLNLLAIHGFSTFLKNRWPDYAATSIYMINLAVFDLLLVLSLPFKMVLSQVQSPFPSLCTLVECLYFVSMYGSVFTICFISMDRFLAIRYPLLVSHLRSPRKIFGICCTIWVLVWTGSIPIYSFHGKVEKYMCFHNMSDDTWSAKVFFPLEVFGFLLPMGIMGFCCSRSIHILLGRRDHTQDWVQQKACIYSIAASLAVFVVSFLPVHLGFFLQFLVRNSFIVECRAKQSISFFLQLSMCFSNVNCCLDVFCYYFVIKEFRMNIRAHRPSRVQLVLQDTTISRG

`COc1cc2c3nnc(-c4ccc(F)cc4)c-3cn(Cc3ccc(F)cc3)c2cc1OC` came in with a cell count in assay [1] of 348 cells. The activation in assay [2] is 16.9% (inactive).

`CCOC(=O)C(CSCC(=O)c1ccc(Cl)cc1Cl)NC(=O)OC(C)(C)C` (centres undefined) came in with a cell count in assay [1] of 359 cells. Also, the activation in assay [2] is -0.1% (inactive).

As for `Cc1ccc(SC[C@H](Cc2ccccc2)N2CCN(CCc3ccccc3)CCC2=O)cc1`, the cell count in assay [1] came to 347 cells. Besides, the activation in assay [2] is -0.1% (inactive).

Consider `Fc1cccc(NCCc2c[nH]c3ccccc23)n1`, for which the cell count in assay [1] came out at 334 cells. Moreover, in assay [2], the activation was -0.2% (inactive).

Consider `O=S(=O)(c1cccc(-c2nn3c(-c4ccncc4)nnc3s2)c1)N1CCOCC1`, for which the cell count in assay [1] was determined as 342 cells. Besides, the activation in assay [2] is -0.2% (inactive).

Consider `Cc1nnnn1/C(=C\c1ccccc1)C(=O)OCC(=O)N(C)C1CCS(=O)(=O)C1` (centres undefined), for which the cell count in assay [1] came out at 254 cells. Also, in assay [2], the activation was -0.4% (inactive).

With `Cc1nn(C)c(C)c1CNC(=O)c1cc2n(n1)C(C(F)(F)F)CC(c1cccs1)N2` (centres undefined), in assay [1], the cell count worked out at 389 cells. Besides, in assay [2], the activation was 0.1% (inactive).

`Cc1ccc(NC(=O)CS(=O)CC(=O)NC23CC4CC(CC(C4)C2)C3)cc1` (centres undefined): the cell count in assay [1] was found to be 322 cells. The activation in assay [2] was 0% (inactive).

In assay [1], `COc1ccc(CN2C(=O)c3ccccc3C2=O)cc1` returned a cell count of 379 cells. The activation in assay [2] was 0.6% (inactive).

In assay [1], `O=C(Cn1nc(-c2ccco2)ccc1=O)Nc1cc(C(F)(F)F)ccc1Cl` showed a cell count of 369 cells. The activation in assay [2] was -0.1% (inactive).

On to `Cc1ccc(-c2ccc(CO)o2)cc1N`, for which the cell count in assay [1] is 282 cells. Also, the activation in assay [2] is -0.3% (inactive).

Regarding `O=C(NCCN1CCN(C(=O)c2ccc(F)cc2)CC1)c1ccc(F)cc1`, the cell count in assay [1] worked out at 452 cells. In assay [2], the activation was 0.2% (inactive).

In turn, `CCCc1nnc2n1N=C(c1ccc(-c3cc(Cl)ccc3Cl)o1)CS2` registered a cell count in assay [1] of 356 cells. The activation in assay [2] is 142% (active).

On to `CC(=O)N1CC=C2C(C#N)=C(N)C(C#N)(C#N)C(C)C2C1` (centres undefined), for which the cell count in assay [1] was 315 cells. In addition, the activation in assay [2] was -0.2% (inactive).

As for `Cc1nc2ccc(NC(=O)CCC3CCCC3)cc2s1`, the cell count in assay [1] amounted to 329 cells. Moreover, the activation in assay [2] was -0.1% (inactive).

In assay [1], `CSc1ccccc1OCc1cc(C(=O)N2CCc3sccc3C2)no1` yielded a cell count of 327 cells. Further, in assay [2], the activation is -0.2% (inactive).

As to `CC1=NNC(=O)/C1=C\c1cn(-c2ccccc2)nc1-c1ccccc1`, the cell count in assay [1] is 396 cells. Further, the activation in assay [2] is 68.5% (active).

Consider `CCOc1ccc2nc(Cl)sc2c1`, for which the cell count in assay [1] came to 247 cells. Besides, the activation in assay [2] was -0.1% (inactive).

On to `CCOc1ccc2nc(SCC(=O)N3CCCCCC3)c(C#N)cc2c1`, for which the cell count in assay [1] stood at 334 cells. The activation in assay [2] is -0.1% (inactive).

Regarding `COc1cc2c3nnc(-c4ccccc4)c-3cn(Cc3ccc(F)cc3)c2cc1OC`, the cell count in assay [1] is 393 cells. Further, the activation in assay [2] is 1.3% (inactive).

`CN(C)c1ccc(/C=N/NC(=O)C2CC2c2ccccc2)cc1` (centres undefined) yielded a cell count in assay [1] of 339 cells. Also, the activation in assay [2] is -0.2% (inactive).

As to `CCc1ccccc1NC(=O)c1ccc(-c2csc(C)n2)cc1`, the cell count in assay [1] worked out at 398 cells. The activation in assay [2] was -0.1% (inactive).

On to `O=[N+]([O-])c1ccc(/C=C/C2=NN(c3ccccc3)C(c3ccco3)C2)cc1` (centres undefined), for which, in assay [1], the cell count stood at 311 cells. Besides, the activation in assay [2] is 120% (active).

As for `CNC(=O)CSc1nnc(-c2cccs2)o1`, the cell count in assay [1] was 345 cells. For the same molecule, the activation in assay [2] was 0.3% (inactive).

As for `Cc1cccc2cc3c(N)c(C(=O)N4CCc5ccccc54)sc3nc12`, in assay [1], the cell count worked out at 347 cells. Also, the activation in assay [2] was 44.1% (active).

`CC(C)CC(=O)Nc1nnc(S(=O)(=O)N(C)Cc2ccco2)s1` gave a cell count in assay [1] of 342 cells. Moreover, the activation in assay [2] is -0.2% (inactive).

Take `Cc1ccc(SC[C@H](CC(C)C)N2CCN(CCc3ccccc3)CCC2=O)cc1`: the cell count in assay [1] was found to be 305 cells. The activation in assay [2] is 193% (active).

Take `O=C(C1=C[C@H](c2ccc(C(F)(F)F)cc2)C[C@H](OCc2ccc(CO)cc2)O1)N1CCOCC1`: the cell count in assay [1] stood at 338 cells. For the same molecule, the activation in assay [2] is 0.1% (inactive).

Molecule `CCC1(C)Cc2c(sc3c2c(=O)n(C)c2nnc(SCCc4ccccc4)n32)CO1` (centres undefined) registered a cell count in assay [1] of 322 cells. The activation in assay [2] was -0.2% (inactive).

In assay [1], `CC(C)(C)C1=CC(=Nc2ccccc2N)C=C(C(C)(C)C)C1=O` returned a cell count of 328 cells. In assay [2], the activation was -0.1% (inactive).

In assay [1], `O=C(NCc1ccccc1F)C1CCCN(C(=O)NC2CCCCC2)C1` (centres undefined) gave a cell count of 299 cells. Also, the activation in assay [2] is -0.1% (inactive).

`Cc1ccccc1NC(=O)NC1CCCCC1C` (centres undefined) came in with a cell count in assay [1] of 353 cells. Also, the activation in assay [2] is 0.4% (inactive).

On to `COc1ccc(CN2CCNC(=O)C2CC(=O)NC2CCC2)c(OC)c1` (centres undefined), for which the cell count in assay [1] is 341 cells. The activation in assay [2] is -0.1% (inactive).

As to `COc1ccccc1Cc1noc(COc2cccc(C)c2C)n1`, the cell count in assay [1] is 384 cells. In addition, the activation in assay [2] is -0.1% (inactive).

`COc1ccc(-c2cc(C(F)(F)F)nc(SCC(=O)Nc3ccc4c(c3)OCO4)n2)cc1` showed a cell count in assay [1] of 399 cells. Further, the activation in assay [2] is -0.2% (inactive).

`CCOc1cccc(-c2nnc3n2N=C(c2cc(OC)ccc2OC)CS3)c1` displayed a cell count in assay [1] of 276 cells. The activation in assay [2] is 100% (active).

In turn, `Cc1cccc2nc(COc3ccc(Cl)c4cccnc34)cn12` displayed a cell count in assay [1] of 263 cells. Moreover, in assay [2], the activation is 80.9% (active).

The molecule `CCOC(=O)CS(=O)(=O)c1nc(-c2ccc(F)cc2)cc(C(F)(F)F)n1` displayed a cell count in assay [1] of 353 cells. The activation in assay [2] was 16.3% (inactive).

`O=C(C1CCCN(S(=O)(=O)c2cccc3nsnc23)C1)N1CCCCCC1` (centres undefined) displayed a cell count in assay [1] of 250 cells. Moreover, the activation in assay [2] is 0.1% (inactive).

Molecule `O=C(CSc1nnc(-c2ccc(F)cc2)o1)NC1CCCC1` had a cell count in assay [1] of 360 cells. Besides, the activation in assay [2] was -0.1% (inactive).

The molecule `Nc1c(-c2ccccc2)c(CSc2nc3ccccc3[nH]2)nn1-c1ccc(C(=O)O)cc1` gave a cell count in assay [1] of 311 cells. Also, the activation in assay [2] was -0.2% (inactive).

With `CN(C)c1ccc(/C=C/C(=O)c2ccccc2O)cc1`, in assay [1], the cell count was found to be 238 cells. For the same molecule, in assay [2], the activation was 0.1% (inactive).

(Values after PubChem BioAssay AID1961 (Sanford-Burnham Center for Chemical Genomics, 2009).)
